High-throughput results deposited in PubChem by National Center for Advancing Translational Sciences (NCATS).
VP16 counter: Gal4-VP16 reporter inhibition counter-screen | Drosophila S2 Gal4-VP16 UAS-luciferase, luminescence, 20 h | Potency, µM (highest dose often 53.6 µM), inactives show at the top dose activity, negative = inhibition, usual class: inhibitors | 310,000 compounds, 3.5% hits | AID 2546;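 note: Gal4-VP16 expression switched on by copper sulfate through the metallothionein promoter; potency is the fitted concentration of half-maximal effect; nearly all actives have a fitted effect of over 50% in size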
RORg inh: ROR gamma (mouse) transcription inhibition; P51450; Drosophila S2 Gal4-RORgamma UAS-luciferase reporter, 20 h; Potency, µM (highest dose often 53.6 µM), inactives show top-dose activity change, negative = inhibition, actives largely listed as inhibitors; 310,000 compounds, 5.4% hits; note: potency is the fitted concentration of half-maximal effect; nearly all actives have a fitted effect of over 60% in size
Target sequence (P51450 whole entry, looked up, the tested form may be a part): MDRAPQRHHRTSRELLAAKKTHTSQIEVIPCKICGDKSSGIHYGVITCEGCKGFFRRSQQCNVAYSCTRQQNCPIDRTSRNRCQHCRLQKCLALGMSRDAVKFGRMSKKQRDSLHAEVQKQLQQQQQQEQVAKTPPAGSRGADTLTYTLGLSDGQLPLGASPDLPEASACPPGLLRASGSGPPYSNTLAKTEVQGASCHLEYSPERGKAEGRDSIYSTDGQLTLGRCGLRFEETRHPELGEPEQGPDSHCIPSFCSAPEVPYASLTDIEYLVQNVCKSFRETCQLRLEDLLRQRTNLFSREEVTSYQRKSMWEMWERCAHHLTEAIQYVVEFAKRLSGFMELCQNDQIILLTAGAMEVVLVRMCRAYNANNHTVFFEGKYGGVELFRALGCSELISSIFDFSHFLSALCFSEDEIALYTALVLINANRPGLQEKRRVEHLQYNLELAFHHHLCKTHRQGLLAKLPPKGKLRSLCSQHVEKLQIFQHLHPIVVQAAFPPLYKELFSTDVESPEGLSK
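Luminescence from a UAS-regulated Photinus luciferase reporter in stably transfected Drosophila Schneider cells is measured; decreased signal marks ROR gamma inhibition. Fusion expression is induced by 700 uM copper sulfate for 20 hr.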
ELG1 repair inh: inhibitors of ELG1-dependent DNA repair in HEK293T cells. AID 504467. HEK293T ELG1-luciferase reporter, luminescence, 16 h; DNA damage induced by 5-fluorouridine. Potency, µM (doses to about 46.1 µM), inactives show top-dose activity change, negative = inhibition, usual class: inhibitors. 330,000 compounds, 2.3% hits; note: potency is the fitted concentration of half-maximal effect; nearly all actives have a fitted effect of over 55% in size
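HEK293T cells expressing luciferase-tagged ELG1 (2,000/well) received 5-Fluorouridine plus compound or DMSO for 16 hr at 37 °C. Luciferase was read by ONE-Glo luminescence after 30 min at room temperature.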
TDP1 cell CPT: DT40-hTDP1 cell growth loss with CPT | chicken DT40 Tdp1-/-;hTDP1 cells + 20 nM CPT, ATP luminescence, 48 h | Potency, µM (top dose mostly 46.2 µM), without a hit: top-dose activity change, negative = growth inhibition, usual class: inhibitors | 420,000 compounds, 12% hits; note: potency is the fitted concentration of half-maximal effect; nearly all actives have a fitted effect of over 55% in size
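Cell growth measured by CellTiter-Glo luminescence after a minimum 48 h, 37 C compound exposure with 20 nM CPT in Tdp1-knockout DT40 cells stably expressing hTDP1, seeded 400/well; qHTS titration format.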
DT40 TDP1 no CPT: qHTS for Inhibitors of human tyrosyl-DNA phosphodiesterase 1 (TDP1): qHTS in cells in absence of CPT. DT40 Tdp1-/- hTDP1 cells, no CPT, ATP luminescence, 48 h. Potency, µM (top dose mostly 46.2 µM), for the others: top-dose activity change, negative = growth inhibition, most hits filed as inhibitors. 420,000 compounds, 15% hits; note: potency is the fitted concentration of half-maximal effect; nearly all actives have a fitted effect of over 55% in size
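A cellular qHTS used chicken DT40 cells lacking endogenous Tdp1 but carrying stably transfected human TDP1. Compounds were applied without camptothecin, and cell growth kinetics were judged by ATP-dependent luminescence after ≥48 hr.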
IL1B secr inh: inflammasome signaling inhibition, IL-1 beta readout. THP-1 LPS/ATP IL-1B secretion, AlphaLISA, 16 h; active compounds read low. activity change, % at 57.5 µM. 360,000 compounds, 4.7% hits. AID 743279; in the data active = activity change below about -50%; inconclusive = mostly about -30% to -49%
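Secreted IL-1B measured by AlphaLISA bead assay after 16 h compound exposure of THP-1 cells; compounds (final up to 57.5 uM) added 1 h before LPS (250 ng/mL) and ATP (1.25 mM) stimulation; lower signal means less secretion.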
Starred values were filed as active, the others as inactive; ? = inconclusive; nt = no result given; [ ] = remark or other dose. Shown are actives, neighbours in structure and some others; about 21% of the full set was active somewhere. Unless noted, calls come from the whole dose curve; as a rule, active = well fitted curve in the direction sought with a large enough effect; inconclusive = small, poorly fitted or top-dose-only effect, or another doubt; inactive = no such curve, though single readings can be large; an effect the other way counts as inactive or inconclusive. % is set by controls: 0 for no effect and ±100 for the full control effect.

SMILES | VP16 counter | RORg inh | ELG1 repair inh | TDP1 cell CPT | DT40 TDP1 no CPT | IL1B secr inh
O=S(=O)(/N=C(/Sc1ccc(Cl)cc1)c1ccccc1)c1ccccc1 | nt | nt | nt | 10µM* | 14µM* | nt
CCc1ccccc1NS(=O)(=O)c1ccc(NC(=O)N2CCCC2)cc1 | nt | nt | nt | -20% | ? | nt
CC(C)(C)NC(=S)N/N=C/c1cc(Br)c(O)c(Br)c1 | ? | ? | 0% | -2% | ? | 3
COc1ccc(C2CC(=O)c3c([nH]c(C(=O)OCc4ccccc4)c3C)C2)cc1 (stereo unspecified) | nt | nt | nt | 12µM* | ? | nt
COc1ccc(S(=O)(=O)N(CCO)c2ccccc2CN(C)C/C=C/c2ccc(Cl)cc2)cc1 | nt | nt | nt | 12µM* | 15µM* | nt
COc1ccc2nc(NC(=O)Nc3cccc4ccccc34)sc2c1 | -18% | -16% | ? | ? | 18µM* | 9
CN(CC(=O)Nc1cccc(F)c1)C(=O)/C=C/c1cc(Br)ccc1OC(F)F | nt | nt | -17% | 4.6µM* | 5.8µM* | -29
COC(CNC(=O)c1ccc(CS(=O)(=O)c2c(Cl)cccc2Cl)o1)OC | 8% | 19% | 1% | -16% | 30% | 16
CC(C)(C)c1ccc(OCc2ccc(C(=O)N/N=C/c3ccc([N+](=O)[O-])cc3)o2)cc1 | 10µM* | ? | 27% | 18µM* | 21µM* | -18
COc1ccc(-c2noc(COc3cc(C)c(Br)c(C)c3)n2)cc1OC | nt | nt | nt | -29% | -27% | nt
CCOc1ccccc1C(=O)Nc1nnc(SCC(=O)Nc2cc(C)on2)s1 | 3% | -15% | ? | -28% | -20% | -7
CC1CN(C(=O)c2ccccc2Oc2ccccc2)CC(C)O1 (stereo unspecified) | -16% | 1% | -12% | -13% | ? | 12
CCN(CC)c1ccc(NC(=S)NC(=O)c2ccco2)cc1 | 16µM* | 4µM* | ? | 18µM* | 18µM* | -18
COc1cc(=O)n2c(c1C(=O)NC(C)c1ccco1)CCN(Cc1ccccc1Cl)CC2 (stereo unspecified) | nt | nt | nt | 2% | -23% | nt
O=S(=O)(c1ccccc1Cl)N1CCC(O)(c2cccnc2)CC1 | 1% | 22% | -5% | 0% | ? | 8
CC1CCCCN1C(=O)Cn1cnc2cc([N+](=O)[O-])ccc2c1=O (stereo unspecified) | 4% | 4% | -5% | 15µM* | 18µM* | 66
Cc1ccc(-n2cc(CNCC3CC(=O)N(C4CC4)C3)c(-c3cccc(C)c3)n2)cc1 (stereo unspecified) | ? | ? | ? | 12µM* | 15µM* | -64*
CCOC(=O)C1=CCN(S(=O)(=O)c2ccccc2Br)C1c1ccc(Cl)c(Cl)c1 (stereo unspecified) | nt | nt | nt | ? | 18µM* | -29
CCc1ccc(CCC(=O)Nc2nnc(CC)s2)o1 | 19% | ? | -3% | -25% | -7% | -2
CCOc1ccc(Cn2nnc(-c3ccc(S(C)(=O)=O)cc3)n2)cc1OCC | nt | nt | 2% | -11% | -19% | -9
CCOc1cccc2sc(NC(=O)c3ccc(S(=O)(=O)N4CCCCC4)cc3)nc12 | nt | nt | nt | ? | -6% | nt
CCCCc1c(Cc2ccccc2)ncn1CCc1ccccc1OC | nt | nt | nt | 2.9µM* | 5.2µM* | -58*
COc1ccc(-c2noc(CCC(=O)NC3CCCCCC3)n2)cc1 | -6% | 25% | 0% | ? | 1% | 21
Cc1cccc(N(C(=O)Cn2nnc3ccccc32)C(C(=O)NC(C)(C)C)c2ccsc2)c1C (stereo unspecified) | -4% | 34% | ? | ? | 16µM* | -13
Cc1noc(/C=C/c2ccccn2)c1[N+](=O)[O-] | nt | nt | 18µM* | ? | 21µM* | -51*
